SMARCA2 act: SMARCA2 (BRM) function activators, primary screen, cell-based, luminescence, high throughput; activation, % at 9.1 µM; 370,000 compounds, 1% hits; AID 652017, 2013; MG213 cells, MMTV-luciferase reporter, dexamethasone, overnight; in the data active = activation above about 7.8%;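 also: 0% = vehicle wells and 100% = reference activator wells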
ssDAF-12 act: S. stercoralis DAF-12 nuclear receptor activators, primary screen, cell-based, luminescence, HEK293, GRIP1 co-expression, lit1-tk-luc; HEK293 ssDAF-12/GRIP1 lit1-tk-luc reporter; % of 3 µM dafachronic acid response; activation, % at 6.8 µM; 370,000 compounds, 1% hits; AID 652126, 2013;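 active = activation above the mean over all tested compounds plus 3 SD, cut at about 0.9% in these data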;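 also: 0% = DMSO-only wells and 100% = 3 µM delta7-dafachronic acid wells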
DAX1 inh-1: DAX1 (NR0B1) inhibitors on StAR promoter, primary screen, cell-based, luminescence, SF-1 (NR5A1), full-length DAX-1 | HEK293T StAR-luciferase reporter, SF-1/DAX-1 repression relief | inhibition, % at 6.8 µM | 370,000 compounds, 1.1% hits | AID 652010, 2013;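 active = inhibition above the mean over all tested compounds plus 3 SD, cut at about 3.6% in these data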;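 also: 0% = DAX-1 cells with DMSO and 100% = cells lacking DAX-1 with DMSO; higher inhibition means more luminescence from relief of DAX-1 repression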
hcDAF-12 act: H. contortus DAF-12 nuclear receptor activators, primary screen, cell-based, luminescence, HEK293, lit1-tk-luc reporter; activation, % at 6.8 µM; HEK293 hcDAF-12 lit1-tk-luc reporter; 0% DMSO, 100% Δ7-dafachronic acid; 370,000 compounds, 1.4% hits;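 active = activation above the mean of all tested compounds plus 3 SD, cut at about 5.5% in these data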;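 also: 100% = response to 3 µM Δ7-dafachronic acid high control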
hgDAF-12 ag: H. glycines DAF-12 receptor agonists, primary screen, cell-based, luminescence, HEK293, GAL4 fusion, UAS-luciferase; 370,000 compounds, 1.8% hits; HEK293 GAL4-hgDAF12 UAS-luciferase reporter, agonist luminescence; normalized to butyrate control; Nuclear hormone receptor DAF-12 (Heterodera glycines), GAL4 fusion; activation, % at 6.8 µM;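 active = activation above a cutoff set at the mean of all screened compounds plus 3 SD, cut at about 10% in these data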;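 also: 0% = DMSO wells and 100% = sodium butyrate wells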
DAX1 inh-2: DAX1 (NR0B1) inhibitors, primary screen, cell-based, HEK293, Gal4-DAX1, luciferase luminescence | Nuclear receptor subfamily 0 group B member 1 (Homo sapiens), P51843 | HEK293 Gal4-DAX1 luciferase reporter | inhibition, % at 6.75 µM | 340,000 compounds, 0.99% hits;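 active = inhibition above the mean over all tested compounds plus 3 SD, cut at about 4.2% in these data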;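 also: 0% = DAX1-transfected cells with DMSO and 100% = empty-vector control cells with DMSO; inhibition shows as a rise in luminescence from relieved DAX1 repression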
Target sequence (P51843 207-470 limits assumed): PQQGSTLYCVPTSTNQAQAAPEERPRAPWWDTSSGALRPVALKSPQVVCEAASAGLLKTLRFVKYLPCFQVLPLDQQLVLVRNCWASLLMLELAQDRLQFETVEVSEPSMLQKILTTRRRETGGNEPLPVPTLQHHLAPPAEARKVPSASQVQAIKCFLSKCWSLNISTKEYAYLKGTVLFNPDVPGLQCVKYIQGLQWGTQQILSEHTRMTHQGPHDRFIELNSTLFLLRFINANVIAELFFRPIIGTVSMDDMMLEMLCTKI
* = called active by the depositor; · = no result shown. The list is not random: actives were taken first. Their share in the collection is about 4.8%.

SMILES	SMARCA2 act	ssDAF-12 act	DAX1 inh-1	hcDAF-12 act	hgDAF-12 ag	DAX1 inh-2
Nc1nc(SCC(=O)Nc2ccc(OCc3ccccc3)cc2)n[nH]1	-1	-1	0	0	7	5.2*
Cc1cc(C(=O)Nc2sccc2C#N)c2ccccc2n1	-1	1	0	5.9*	-1	-1
Cc1ccc(C(=O)N/C(=C/c2ccco2)C(=O)NCc2ccco2)cc1	0	-1	0	0	-1	-1
O=C(N/N=C/c1ccco1)c1cccc(N2CCCC2=O)c1	1	0	2	5	11*	-1
COc1ccc(Cc2c(-c3cccc(Cl)c3)nc3ccc(C)cn23)c(C)c1	4	0	4.0*	1	10	·
Cc1ccc(NC(=O)OC2CC3CC2[C@H]2CCCCN2C3)cc1 (some centres undefined)	-1	-1	0	0	11*	·
O=C(c1cc(S(=O)(=O)N2CCCCC2)ccc1N1CCOCC1)N1CCN(Cc2ccccc2)CC1	3	-1	-1	-2	-1	1
Fc1ccc(CSc2nc3ccccc3[nH]2)cc1	1	0	3	3	12*	3
O=c1[nH][nH]c2cc(=O)n(-c3cccc(C(F)(F)F)c3)nc12	2	5.2*	0	-1	-1	0
CCOC(=O)c1cccc(C(=O)OCC)n1	-1	-1	0	-1	-1	1
NC(=O)[C@@H]1CCCN1C(=O)c1cc(COc2ccc3c(c2)CCCC3)on1	1	0	4.5*	1	7	0
CC1CCCN(C(=S)Nc2ccc(Nc3ccccc3)cc2)C1 (centres undefined)	-1	1.3*	2	1	11*	·
O=C(C1=C[C@H](C2CCCCC2)C[C@H](OCCCCO)O1)N1CCN(Cc2ccc3c(c2)OCO3)CC1	·	·	·	·	·	-1
O=[N+]([O-])c1ccc(NCc2ccccc2)nc1	0	0	0	5	6	1
Fc1ccccc1NC(=S)Nc1cccnc1	-2	-1	0	1	5	-1
O=C(OCC(=O)c1ccc[nH]1)c1cncc(Br)c1	-3	-1	0	-1	1	2
CC(c1nc2ccccc2[nH]1)N(C(=O)C1=NNC(=O)CC1)c1ccccc1 (centres undefined)	-2	1.4*	2	4	1	·
Cc1cc(C)nc(NC(=O)c2ccc(Cl)cc2[N+](=O)[O-])c1	-3	-1	0	1	0	-1
Cc1ccc2nc(/C(C#N)=C\c3ccc(Oc4ccc([N+](=O)[O-])cn4)cc3)[nH]c2c1	-1	0	-1	1	2	-1
Fc1ccc(CNC2CCN(Cc3ccccc3)CC2)cc1	-2	0	1	-1	4	2
COc1cccc2sc3cc(C#Cc4ccccn4)ccc3c(=O)c12	4	-1	0	-2	-3	-1
Cc1cc(C(=O)Nc2ccc3c(c2)OCCO3)co1	5	1	4.1*	6.1*	9	1
CCCCCSc1nc(O)cc(=O)[nH]1	0	-1	0	1	3	0
CN(Cc1cn(C)c2ccccc12)C(=S)Nc1cc(F)cc(F)c1	-2	1.2*	0	4	2	0
COc1ccccc1N1CCN(/N=C/c2ccc(C(=O)O)cc2)CC1	1	0	1	3	11*	1
Cc1nc(NC(=O)c2ccc(F)cc2)sc1C(=O)Nc1ccc2c(c1)CCC2	1	-1	0	2	2	0
COc1ccc(CNc2ccc3c(c2)nc(C)n3C)cc1	4	-1	2	3	6	0

Screening data (PubChem BioAssay)
